Results on 49 compounds are retold here after PubChem BioAssay AID1851 (National Center for Advancing Translational Sciences (NCATS), 2009).

SMILES strings stand for the structures. The whole screen tested about 16,000 compounds, of which about 5,800 (36%) were called active. Another 23% or so got no clear call; they are omitted. The list shows a part of the results. A number with no mark means an inactive call. Calls follow the shape of the dose curve; as a rule, active = well fitted curve in the direction sought with a large enough effect; inconclusive = small, poorly fitted or top-dose-only effect, or effect the other way; inactive = no such curve, though single readings can be large or run the other way.
% is scaled to controls: 0 for no effect and ±100 for the full control effect.

Chain of Cytochrome P450 2C19 (Homo sapiens) (P33261 whole entry, looked up): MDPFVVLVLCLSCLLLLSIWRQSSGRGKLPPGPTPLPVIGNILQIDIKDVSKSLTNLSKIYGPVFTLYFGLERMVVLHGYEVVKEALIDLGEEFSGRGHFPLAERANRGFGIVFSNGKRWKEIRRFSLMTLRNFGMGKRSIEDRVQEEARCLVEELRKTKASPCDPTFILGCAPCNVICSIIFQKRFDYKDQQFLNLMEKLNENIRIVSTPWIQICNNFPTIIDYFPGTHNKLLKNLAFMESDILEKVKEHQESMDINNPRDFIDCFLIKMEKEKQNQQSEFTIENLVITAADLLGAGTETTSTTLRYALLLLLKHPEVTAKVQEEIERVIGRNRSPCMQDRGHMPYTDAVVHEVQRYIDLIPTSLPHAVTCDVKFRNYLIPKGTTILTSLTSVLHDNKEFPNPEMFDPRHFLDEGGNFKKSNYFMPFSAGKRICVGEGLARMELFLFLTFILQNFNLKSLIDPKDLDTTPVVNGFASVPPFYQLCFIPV

The target of the experiment is Cytochrome P450 2C19 (Homo sapiens) (UniProt P33261). The experiment in a line: Cytochrome panel assay with activity outcomes. Particulars: recombinant CYP, pro-luciferin dealkylation, luminescence, p450-cyp2c19; series mostly up to 57.1 µM; activity, negative = inhibition: at the top concentration. As to the method:
The P450 gene superfamily is involved in the metabolism and clearance of xenobiotics. This assay used various human CYP P450 isozymes to measure the dealkylation of various pro-luciferin substrates to luciferin. The luciferin is then measured by luminescence after the addition of a luciferase detection reagent. Pro-luciferin substrate concentration in the assay was equal to its KM for its CYP P450 isozyme. Inhibitors and some substrates limit the production of luciferin, and decrease measured luminescence.
NCGC Assay Protocol Summary:
1, Reagent, 2 uL, Isozyme and Pro-Luciferin
2, Library compounds, 23 nl, 40 uM to 0.24 nM dilution series
3, Controls, 23 nl, Isozyme specific inhibitor
4, Reagent, 2 uL, NADPH regeneration solution
5, Incubation time, 60 min, Isozyme specific temperature
6, Reagent, 4ul, Detection reagent
7, Incubation time, 20 min, Isozyme specific temperature
8, Detection, 1 sec, ViewLux luminescent read
The luciferase-based P450-GloTM Screening Systems were obtained from Promega (Madison, WI) for CYP 1A2 (V9770), CYP 2C9 (V9790), CYP2 C19 (V9880), CYP 2D6 (V9890), and CYP 3A4 Luciferin-PPXE (V9910) and were adapted for 1,536-well microplates and an automated protocol. The control compounds furafylline for 1A2 (F124), sulfaphenazole for CYP 2C9 (S0758), ketoconazole for CYP 2C19 (K1003), quinidine for 2D6 (Q3625), and ketoconazole for 3A4 (K1003) were purchased from Sigma Aldrich (St. Louis, MO). Recombinant P450 enzymes were obtained from baculovirus constructs expressed in insect cells (BD/Gentest).
Medium-binding white solid Kalypsys plates used. Mixtures kept on ice. 1A2: 10 nM 1A2, 100 uM Luc-ME, 100 mM KPO4; 2C9: 10 nM 2C9, 100 uM Luc-H, 25 mM KPO4; 2C19: 5 nM 2C19, 10 uM Luc-H EGE, 50 mM KPO4; 2D6: 5 nM 2D6, 30 uM Luc-ME EGE, 100 mM KPO4; 3A4: 10 nM, 25 uM Luc-PPXE. All amounts are reflected in their final concentration, working concentration is 2x.
NADPH regeneration solution: 1.3 mM NADP+, 3.3 mM glucose-6-phosphate, 3.3 mM MgCl2, 0.4 U/mL glucose-6-phosphate dehydrogenase for all isozymes, 200 mM KPO4 for 3A4. Mixture prepared at RT but kept on ice during automated run.
RT incubation in auxilliary plate hotel for 1A2, 2D6, and 3A4; 37C for 2C9 and 2C19.
Keywords: P450, CYP1A2, CYP2C19, CYP2C9, CYP2D6, CYP3A4, Luciferase, MLSMR, MLSCN, NIH Roadmap, qHTS, NCGC
Take `CCCCn1c(SCc2c(C)noc2C)nc2cc(S(N)(=O)=O)ccc21`: the AC50 is 14.1 µM (active).
Still for that read-out and setting: to `CCOC(=O)C(=CNc1ncccc1C)C(=O)OCC` belongs 0.891 µM (active); to `O=[N+]([O-])c1cc(C(F)(F)F)ccc1NCCCCNS(=O)(=O)c1ccc2ccccc2c1`, 1.78 µM (active); to `O=C1C(Cl)=C(Nc2ccc(S(=O)(=O)Nc3ccccn3)cc2)C(=O)c2ccccc21`, 0.794 µM (active).
With `O=C(CCCN1CCC(O)(c2ccc(Br)cc2)CC1)c1ccc(F)cc1`, the AC50 entry was “inactive”.
As for `OC[C@H]1O[C@H](n2cnc3c(NC4CCCC4)nc(Cl)nc32)[C@@H](O)[C@@H]1O`, the “activity, negative = inhibition” value is 4.34%.
`CN(C)CCNc1oc(COc2ccc(Cl)cc2Cl)nc1C#N`: the “activity, negative = inhibition” value was 0.262%.
Still for that read-out and setting: the figure for `CN(C)c1ccnc(-c2ccccc2C(F)(F)F)n1` is -34.4%.
With `Cc1ccc(C)c(-n2c(CNC(=O)c3ccco3)nnc2SCC(=O)N2CCc3ccccc32)c1`, the AC50 result was “inactive”.
As to `Cc1ccc(NC(=O)c2c(C(F)(F)F)nn(C)c2SCc2cccc(C(F)(F)F)c2)cc1C`, the AC50 was 0.562 µM (active).
Regarding `CC(=O)Nc1nc(NC(C)=O)c2[nH]c(CO)nc2n1`, the activity, negative = inhibition was 4.22% [at 11.4 µM].
Turning to `O=C=Nc1ccc(Cc2ccc(N=C=O)cc2)cc1` (tested in a mixture with another compound), the “activity, negative = inhibition” value was -1.1% [at 11.4 µM].
As for `COC(=O)c1ccc(NC(=S)N2CCN(Cc3cccc(C)c3)CC2)cc1`, the AC50 was 4.47 µM (active).
As to `COc1cc(/C=C/C(=O)Nc2cc(C(F)(F)F)ccc2Cl)cc(OC)c1OC`, the AC50 is 20 µM (active).
For `[Cu].[O-]/N=C1/C(=[OH+])Nc2ccccc21.[O-]Nc1c(O)[nH]c2ccccc12`, the activity, negative = inhibition is 2.58% [at 11.4 µM].
On to `CC1(C)CC(=O)c2cn3ncnc3nc2C1`, for which the AC50 is 15.8 µM (active).
In the case of `N/C(=N\O)c1cn([C@@H]2O[C@@H](CO)[C@H](O)[C@@H]2O)c2ncnc(NO)c12`, the activity, negative = inhibition is 14.4% [at 11.4 µM].
Take `COc1ccc2c(c1)c(CC(=O)OCC(=O)O)c(C)n2C(=O)c1ccc(Cl)cc1`: the activity, negative = inhibition was -14.1% [at 25.6 µM].
With `Oc1cccc2ccc(SSc3ccc4cccc(O)c4n3)nc12`, the AC50 was 3.16 µM (active).
Consider `Cc1cc(Cl)nc2ccc(Cc3ccc4nc(Cl)cc(C)c4c3)cc12`, for which the AC50 was 0.501 µM (active).
For `CS(=O)(=O)Nc1ccc([N+](=O)[O-])cc1Oc1ccccc1`, the activity, negative = inhibition was -27.8% [at 25.6 µM].
On to `O=C(CN1CCN(Cc2ccccc2)CC1)N1CCCc2c1c(=O)oc1ccc(O)cc21`, for which the half-maximal activity concentration (AC50) is 3.55 µM (active).
With `C[C@H](N=C(NC#N)Nc1ccncc1)C(C)(C)C`, the “activity, negative = inhibition” value is 5.2%.
In the case of `NC(=S)N/N=C/c1ccccc1OCc1cccc(Cl)c1`, the AC50 was 2.24 µM (active).
The same measure, in the same setting: to `O=C(NCCc1c[nH]c2ccccc12)[C@@H]1C[C@H]1[C@@H](NP(=O)(c1ccccc1)c1ccccc1)c1ccccc1` belongs 6.31 µM (active).
Consider `CC(C)(C)CC(C)(C)c1ccc(OCOCCOCCO)c(Cc2cc(C(C)(C)CC(C)(C)C)cc(Cc3cc(C(C)(C)CC(C)(C)C)ccc3OCOCCOCCO)c2OCOCCOCCO)c1`, for which the “activity, negative = inhibition” value is -27.9% [at 25.6 µM].
As to `COC(=O)c1c(NC(=O)CC2Nc3ccccc3NC2=O)sc(C)c1C` (centres undefined), the AC50 was 11.2 µM (active).
`Cc1ccc2nc(/C(C#N)=C\c3ccc(OC(=O)c4cccs4)cc3)[nH]c2c1`: the AC50 was 2.24 µM (active).
With `COc1ccc(CNc2ncnc3ccc(-c4ccccc4OC)cc23)c(OC)c1`, the AC50 was 7.94 µM (active).
As to `COCCn1c(=O)c(-c2cc(F)cc(F)c2)nc2cnc(N3CCOCC3)nc21`, the “activity, negative = inhibition” value is 12.7%.
Regarding `COc1cccc2c1OC1(C)CC2/C(=C(\C)O)C(=O)N1` (centres undefined), the “activity, negative = inhibition” value was -10.3%.
On to `CC(C)(C)NC(=O)COC(=O)c1cncc(Br)c1`, for which the AC50 was 22.4 µM (active).
Take `O=C(O)CSc1cc(C(F)(F)F)nc(-c2ccccn2)n1`: the “activity, negative = inhibition” value was 18%.
Regarding `Cc1cc(C)n(CC(O)COc2ccccc2)n1` (centres undefined), the AC50 is 8.91 µM (active).
As for `COc1ccc(C(=S)Nc2ccccc2)cc1`, the AC50 was 3.98 µM (active).
Regarding `COC(=O)[C@@H]1CC[C@H](C)[C@@H](c2ccc(C)cc2)N1C(=O)c1ccc(/C=N\O[C@@H](C)c2cn([C@H](CO)Cc3ccccc3)nn2)cc1`, the AC50 is 3.98 µM (active).
Still for that read-out and setting: the figure for `COc1cccc(Cn2c(=O)c(-c3cccs3)nc3cnc(N4CCNCC4)nc32)c1` is 31.6 µM (active); for `Cc1ccnc(NS(=O)(=O)c2ccc(N)cc2)n1` it is “inactive”.
`Nc1ncnc2c1nc(Sc1ccc(Cl)cc1)n2[C@@H]1O[C@H]2COP(=O)(O)O[C@@H]2[C@H]1O`: the “activity, negative = inhibition” value is -24.6%.
Still for that read-out and setting: to `Nc1ccc(CCNc2ncnc3c2ncn3[C@@H]2O[C@@H](CO)[C@H](O)[C@@H]2O)cc1` belongs -1.06%.
Consider `CC(C)OC(=O)c1nnn(-c2nonc2N)c1CSc1ccccn1`, for which the AC50 was 0.251 µM (active).
`CCN(CC)C(=O)C1CCCN(c2ccc([N+](=O)[O-])cc2/C=N/NC(=O)c2ccc([N+](=O)[O-])cc2)C1` (centres undefined): the AC50 was 14.1 µM (active).
On to `CN(C)c1ncc2nc(-c3ccc(Cl)cc3)c(=O)n(C)c2n1`, for which the “activity, negative = inhibition” value was -8.52%.
As for `Cc1ccc(Oc2ncc(CN3CCOCC3)s2)cc1`, the AC50 is 1.78 µM (active).
For the compound `COc1cccc(Nc2ncc3nc(CCc4ccccc4)c(=O)n(CCC#N)c3n2)c1`, the “activity, negative = inhibition” value was 10.6%.
Regarding `CCCCCCCCN1C(=O)N(C)C(N(O)C(=O)NC)C1(C)C` (centres undefined), the AC50 was 7.08 µM (active).
On to `Cc1cc(C)c(C#N)c(SCc2cc3c(cc2Cl)OCO3)n1`, for which the AC50 is 6.31 µM (active).
On to `C/C(CCN1CCCCc2nc(C)c(C)cc21)=N\OC[C@@H](C)[C@H](OCc1ccccc1)C(C)C`, for which the activity, negative = inhibition was -22.2% [at 11.4 µM].
Consider `O=C(NCCCN1CCc2ccccc2C1)C1CCN(S(=O)(=O)N2CCCC2)CC1`, for which the “activity, negative = inhibition” value is -24.9%.

Usually AC50 stands for the concentration at which the activity in the assay is half-maximal.
